Reference: the supplement of paper PMC3150612
± gives the standard deviation of the averaged measurements.

Assays:
Drosophila melanogaster [1] = assay: olfactory response index (dipstick assay) (fraction of flies (RI; 1 aversion, 0.5 indifferent, 0 attraction)); higher = stronger aversion to the odorant; conditions: odorant concentration: 1% v/v, male
Drosophila melanogaster [2] = assay: as above; conditions: odorant concentration: 1% v/v, female
[3] = genotype (tubulin-GAL4 x UAS-RNAi line; control = progenitor): A5
[4] = genotype (tubulin-GAL4 x UAS-RNAi line; control = progenitor): control
[5] = genotype (tubulin-GAL4 x UAS-RNAi line; control = progenitor): obp 18a
[6] = genotype (tubulin-GAL4 x UAS-RNAi line; control = progenitor): obp 22a
[7] = genotype (tubulin-GAL4 x UAS-RNAi line; control = progenitor): obp 28a
[8] = genotype (tubulin-GAL4 x UAS-RNAi line; control = progenitor): obp 56a
[9] = genotype (tubulin-GAL4 x UAS-RNAi line; control = progenitor): obp 56c
[10] = genotype (tubulin-GAL4 x UAS-RNAi line; control = progenitor): obp 56f
[11] = genotype (tubulin-GAL4 x UAS-RNAi line; control = progenitor): obp 57a
[12] = genotype (tubulin-GAL4 x UAS-RNAi line; control = progenitor): obp 57b
[13] = genotype (tubulin-GAL4 x UAS-RNAi line; control = progenitor): obp 58c
[14] = genotype (tubulin-GAL4 x UAS-RNAi line; control = progenitor): obp 59a
[15] = genotype (tubulin-GAL4 x UAS-RNAi line; control = progenitor): obp 83a
[16] = genotype (tubulin-GAL4 x UAS-RNAi line; control = progenitor): obp 83c
[17] = genotype (tubulin-GAL4 x UAS-RNAi line; control = progenitor): obp 93a
[18] = genotype (tubulin-GAL4 x UAS-RNAi line; control = progenitor): obp 99b
[19] = genotype (tubulin-GAL4 x UAS-RNAi line; control = progenitor): obp 56h
[20] = genotype (tubulin-GAL4 x UAS-RNAi line; control = progenitor): obp 58b

Row | Structure (SMILES) | olfactory response index (Drosophila melanogaster [1]; [3]) | olfactory response index (Drosophila melanogaster [1]; [4]) | olfactory response index (Drosophila melanogaster [1]; [5]) | olfactory response index (Drosophila melanogaster [1]; [6]) | olfactory response index (Drosophila melanogaster [1]; [7]) | olfactory response index (Drosophila melanogaster [1]; [8]) | olfactory response index (Drosophila melanogaster [1]; [9]) | olfactory response index (Drosophila melanogaster [1]; [10]) | olfactory response index (Drosophila melanogaster [1]; [11]) | olfactory response index (Drosophila melanogaster [1]; [12]) | olfactory response index (Drosophila melanogaster [1]; [13]) | olfactory response index (Drosophila melanogaster [1]; [14]) | olfactory response index (Drosophila melanogaster [1]; [15]) | olfactory response index (Drosophila melanogaster [1]; [16]) | olfactory response index (Drosophila melanogaster [1]; [17]) | olfactory response index (Drosophila melanogaster [1]; [18]) | olfactory response index (Drosophila melanogaster [1]; [19]) | olfactory response index (Drosophila melanogaster [2]; [3]) | olfactory response index (Drosophila melanogaster [2]; [4]) | olfactory response index (Drosophila melanogaster [2]; [5]) | olfactory response index (Drosophila melanogaster [2]; [6]) | olfactory response index (Drosophila melanogaster [2]; [7]) | olfactory response index (Drosophila melanogaster [2]; [8]) | olfactory response index (Drosophila melanogaster [2]; [9]) | olfactory response index (Drosophila melanogaster [2]; [10]) | olfactory response index (Drosophila melanogaster [2]; [11]) | olfactory response index (Drosophila melanogaster [2]; [12]) | olfactory response index (Drosophila melanogaster [2]; [20]) | olfactory response index (Drosophila melanogaster [2]; [13]) | olfactory response index (Drosophila melanogaster [2]; [14]) | olfactory response index (Drosophila melanogaster [2]; [15]) | olfactory response index (Drosophila melanogaster [2]; [16]) | olfactory response index (Drosophila melanogaster [2]; [17]) | olfactory response index (Drosophila melanogaster [2]; [18]) | olfactory response index (Drosophila melanogaster [2]; [19])
1 | OCCc1ccccc1 [2-phenylethanol] | 0.116 ± 0.078 | 0.0893 ± 0.051 | 0.0701 ± 0.021 | 0.0651 ± 0.059 | 0.163 ± 0.03 | 0.0222 ± 0.021 | 0.0551 ± 0.048 | 0.0672 ± 0.04 | 0.0379 ± 0.021 | 0.138 ± 0.096 | 0.125 ± 0.076 | 0.155 ± 0.067 | 0.132 ± 0.06 | 0.127 ± 0.051 | 0.135 ± 0.043 | 0.0352 ± 0.025 | 0.106 ± 0.049 | 0.396 ± 0.15 | 0.5 ± 0.2 | 0.117 ± 0.066 | 0.403 ± 0.12 | 0.526 ± 0.051 | 0.299 ± 0.11 | 0.367 ± 0.17 | 0.414 ± 0.076 | 0.128 ± 0.068 | 0.379 ± 0.17 | 0.381 ± 0.17 | 0.166 ± 0.08 | 0.258 ± 0.074 | 0.414 ± 0.058 | 0.437 ± 0.14 | 0.422 ± 0.2 | 0.0815 ± 0.14 | 0.258 ± 0.2
2 | CCC/C=C/C=O [(E)-2-hexenal] | 0.565 ± 0.14 | 0.681 ± 0.13 | 0.494 ± 0.13 | 0.655 ± 0.11 | 0.672 ± 0.07 | 0.763 ± 0.079 | 0.618 ± 0.13 | 0.657 ± 0.065 | 0.555 ± 0.15 | 0.718 ± 0.037 | 0.732 ± 0.052 | 0.666 ± 0.0073 | 0.663 ± 0.1 | 0.67 ± 0.085 | 0.782 ± 0.14 | 0.29 ± 0.16 | 0.55 ± 0.12 | 0.723 ± 0.11 | 0.804 ± 0.15 | 0.724 ± 0.12 | 0.811 ± 0.14 | 0.753 ± 0.051 | 0.892 ± 0.028 | 0.768 ± 0.1 | 0.727 ± 0.076 | 0.843 ± 0.1 | 0.794 ± 0.18 | 0.703 ± 0.057 | 0.715 ± 0.11 | 0.767 ± 0.13 | 0.779 ± 0.088 | 0.837 ± 0.1 | 0.848 ± 0.054 | 0.529 ± 0.24 | 0.665 ± 0.17
3 | CC(=O)c1ccccc1 [acetophenone] | 0.629 ± 0.048 | 0.394 ± 0.035 | 0.26 ± 0.13 | 0.231 ± 0.17 | 0.419 ± 0.18 | 0.275 ± 0.14 | 0.265 ± 0.077 | 0.655 ± 0.15 | 0.332 ± 0.051 | 0.318 ± 0.13 | 0.578 ± 0.18 | 0.533 ± 0.14 | 0.745 ± 0.16 | 0.066 ± 0.075 | 0.242 ± 0.12 | 0.326 ± 0.023 | 0.657 ± 0.11 | 0.747 ± 0.024 | 0.69 ± 0.11 | 0.588 ± 0.13 | 0.67 ± 0.066 | 0.656 ± 0.078 | 0.503 ± 0.066 | 0.602 ± 0.057 | 0.801 ± 0.055 | 0.668 ± 0.1 | 0.629 ± 0.053 | 0.621 ± 0.061 | 0.562 ± 0.14 | 0.717 ± 0.05 | 0.45 ± 0.15 | 0.631 ± 0.082 | 0.69 ± 0.067 | 0.376 ± 0.15 | 0.489 ± 0.037
4 | CCC=O [propanal] | 0.408 ± 0.047 | 0.158 ± 0.045 | 0.029 ± 0.031 | 0.1 ± 0.017 | 0.165 ± 0.13 | 0.111 ± 0.025 | 0.0917 ± 0.11 | 0.119 ± 0.083 | 0.0926 ± 0.076 | 0.254 ± 0.19 | 0.0938 ± 0.037 | 0.498 ± 0.047 | 0.164 ± 0.14 | 0.238 ± 0.095 | 0.289 ± 0.13 | 0.112 ± 0.019 | 0.233 ± 0.08 | 0.637 ± 0.17 | 0.467 ± 0.19 | 0.4 ± 0.18 | 0.583 ± 0.12 | 0.523 ± 0.039 | 0.24 ± 0.21 | 0.479 ± 0.049 | 0.333 ± 0.22 | 0.572 ± 0.086 | 0.66 ± 0.036 | 0.625 ± 0.097 | 0.305 ± 0.24 | 0.611 ± 0.11 | 0.312 ± 0.14 | 0.662 ± 0.086 | 0.688 ± 0.087 | 0.461 ± 0.039 | 0.356 ± 0.19
5 | Cc1cnccn1 [2-methylpyrazine] | 0.457 ± 0.04 | 0.104 ± 0.039 | 0.178 ± 0.049 | 0.155 ± 0.17 | 0.085 ± 0.043 | 0.176 ± 0.094 | 0.293 ± 0.15 | 0.151 ± 0.066 | 0.238 ± 0.096 | 0.261 ± 0.04 | 0.116 ± 0.1 | 0.397 ± 0.041 | 0.305 ± 0.16 | 0.218 ± 0.18 | 0.111 ± 0.044 | 0.1 ± 0.087 | 0.233 ± 0.078 | 0.623 ± 0.14 | 0.415 ± 0.074 | 0.358 ± 0.17 | 0.394 ± 0.084 | 0.527 ± 0.068 | 0.318 ± 0.099 | 0.458 ± 0.14 | 0.674 ± 0.013 | 0.532 ± 0.066 | 0.543 ± 0.082 | 0.159 ± 0.054 | 0.304 ± 0.15 | 0.552 ± 0.3 | 0.478 ± 0.062 | 0.431 ± 0.12 | 0.506 ± 0.13 | 0.381 ± 0.059 | 0.393 ± 0.099
6 | CC(=O)OCCC(C)C [isoamyl acetate] | 0.156 ± 0.046 | 0.228 ± 0.095 | 0.362 ± 0.29 | 0.238 ± 0.1 | 0.237 ± 0.067 | 0.419 ± 0.15 | 0.373 ± 0.16 | 0.58 ± 0.23 | 0.192 ± 0.015 | 0.215 ± 0.071 | 0.173 ± 0.11 | 0.629 ± 0.17 | 0.339 ± 0.15 | 0.321 ± 0.13 | 0.343 ± 0.14 | 0.23 ± 0.083 | 0.348 ± 0.16 | 0.442 ± 0.16 | 0.707 ± 0.066 | 0.34 ± 0.095 | 0.625 ± 0.1 | 0.488 ± 0.25 | 0.665 ± 0.19 | 0.832 ± 0.067 | 0.497 ± 0.18 | 0.465 ± 0.13 | 0.583 ± 0.29 | 0.364 ± 0.2 | 0.471 ± 0.14 | 0.733 ± 0.07 | 0.594 ± 0.099 | 0.6 ± 0.054 | 0.702 ± 0.097 | 0.499 ± 0.14 | 0.659 ± 0.12
7 | CC(C)=CCCC(C)=CC=O (mixture of isomers) [citral] | 0.266 ± 0.06 | 0.226 ± 0.041 | 0.202 ± 0.06 | 0.17 ± 0.11 | 0.387 ± 0.092 | 0.0537 ± 0.02 | 0.186 ± 0.067 | 0.452 ± 0.042 | 0.215 ± 0.046 | 0.321 ± 0.11 | 0.166 ± 0.046 | 0.517 ± 0.0054 | 0.101 ± 0.099 | 0.292 ± 0.16 | 0.285 ± 0.083 | 0.0832 ± 0.075 | 0.226 ± 0.13 | 0.595 ± 0.02 | 0.674 ± 0.046 | 0.292 ± 0.12 | 0.474 ± 0.18 | 0.552 ± 0.055 | 0.195 ± 0.075 | 0.606 ± 0.034 | 0.639 ± 0.027 | 0.636 ± 0.17 | 0.642 ± 0.097 | 0.687 ± 0.15 | 0.409 ± 0.19 | 0.68 ± 0.086 | 0.479 ± 0.091 | 0.262 ± 0.091 | 0.536 ± 0.16 | 0.317 ± 0.01 | 0.66 ± 0.13
